“And” between values parts separate entries of the source, which are not always exact repeats. Identical values can stand only once. Records with an inconclusive call do not appear. Where a call stands in place of a potency, no number is given. Some compounds were tested as several samples or in several runs, with calls that do not always agree. The source made the active and inactive calls. Calls follow the shape of the dose curve; as a rule, active = well fitted cell-killing curve with a large enough effect in the repeat runs; inconclusive = weak or mixed curves, or effect the other way; inactive = no such curve, though single readings can be large or run the other way.
Assay: qHTS assay to identify small molecule agonists of the RXR signaling pathway - cell viability counter screen (AID 1159529); also: nearly all actives have a fitted effect of over 50% in size
Conditions: RXR-alpha-bla HEK293T viability, CellTiter-Glo, 16 h; series mostly up to 76.8 µM
Excerpt: National Center for Advancing Translational Sciences [NCATS]
NIH Chemical Genomics Center [NCGC]
U.S. Environmental Protection Agency [EPA]
National Institutes of Environmental Health Sciences [NIEHS]
National Toxicology Program [NTP]
U.S. Food and Drug Administration [FDA]
The Retinoid X receptor (RXR), a nuclear hormone receptor expressed in liver, spleen, placenta, epidermis, central nervous system. These receptors are able to form homo and heterodimers with other nuclear receptors and due to this heterodimerizing ability, RXR functions as master regulators producing diverse physiological effects. Three subtypes of RXR exist; alpha, beta and gamma. Retinoid X receptor alpha (RXR-alpha) has potential roles in metabolic signaling pathways, skin alopecia, dermal cysts, cardiac development, insulin sensitization etc. Therefore screening environmental chemicals on RXR-alpha signaling can be used for the studies focused on such therapeutic applications. For quantification of RXR-alpha ligands signaling, GeneBLAzer RXR alpha-UAS-bla HEK 293T (Life Technologies, Carlsbad, CA) cells containing a beta-lactamase reporter-gene under control of Retinoid X receptor-alpha response element were used to screen Tox21 10K library. The cytotoxicity of the Tox21 compound library against the RXR-alpha HEK 293T cell line was tested in parallel by measuring cell viability using CellTiter-Glo assay (Promega Corporation, Madison, WI) in the same wells.
Tox21 Assay Protocol Summary:
RXR-alpha HEK 293T cells were dispensed at 2,000 cells/6 uL of assay medium containing 2% charcoal-stripped FBS using a Multidrop Combi (ThermoFisher Scientific, Waltham, MA) dispenser. The assay was performed in black wall/clear-bottom 1536-well plates (Greiner Bio-One North America Inc. Monroe, NC). Tetraoctyl ammonium bromide was used as a positive control in the cytotoxicity screen. After the assay plates were incubated at 37 C and 5% CO2 for 5 hr, 23 nL of compounds dissolved in DMSO, positive control or DMSO only were transferred to the assay plate by a Pintool station (Kalypsys, San Diego, CA). The assay plates were incubated at 37 C and 5% CO2 for 16 hr. One uL of LiveBLAzer B/G FRET substrate (Life Technologies) was added using a Flying Reagent Dispenser (FRD) (Aurora Discovery, San Diego, CA) and the plates were incubated at room temperature for 2 hr. Fluorescence intensity (405 nm excitation, 460/530 nm emission) was measured using an Envision plate reader (PerkinElmer, Shelton, CT). For cytotoxicity, 4 uL/well of CellTiter-Glo reagent was added into the assay plates using an FRD. After 30 min incubation at room temperature, the luminescence intensity was measured using a ViewLux plate reader (PerkinElmer).
With `OC[C@H]1O[C@@H]2O[C@H]3[C@H](O)[C@@H](O)[C@@H](O[C@H]4[C@H](O)[C@@H](O)[C@@H](O[C@H]5[C@H](O)[C@@H](O)[C@@H](O[C@H]6[C@H](O)[C@@H](O)[C@@H](O[C@H]7[C@H](O)[C@@H](O)[C@@H](O[C@H]8[C@H](O)[C@@H](O)[C@@H](O[C@H]1[C@H](O)[C@H]2O)O[C@@H]8CO)O[C@@H]7CO)O[C@@H]6CO)O[C@@H]5CO)O[C@@H]4CO)O[C@@H]3CO` the Potency was 21.9 µM (active) and inactive.
In the case of `OC1CCCCCCCCCCC1`, the Potency is reported as “inactive”.
For `COC(=O)c1ccccc1`, the Potency was “inactive”.
In the case of `CC(=O)O[C@]1(C(C)=O)CC[C@H]2[C@@H]3C=C(Cl)C4=CC(=O)[C@@H]5C[C@@H]5[C@]4(C)[C@H]3CC[C@@]21C`, the Potency is reported as “inactive”.
In the case of `Cc1ncc[nH]1`, the Potency is reported as “inactive”.
In the case of `CCOC(=O)C(C#N)=C(c1ccccc1)c1ccccc1`, the Potency is reported as “inactive”.
With `COC(=O)CCC(=O)OC` the Potency was “inactive”.
In the case of `Oc1ccc(O)cc1`, the Potency is reported as “inactive”.
In the case of `O=P(O)(O)O`, the Potency is reported as “inactive”.
For `Cc1[nH]c(=O)c(C#N)cc1-c1ccncc1`, the Potency was “inactive”.
In the case of `O=C1c2cccc(O)c2C(=O)c2c(O)cccc21`, the Potency is reported as “inactive”.
For `CCCCCCCCCC(=O)OC`, the Potency was “inactive”.
For `CCOCCOCCO`, the Potency was “inactive”.
For `CC(C)OC=O`, the Potency was “inactive”.
In the case of `S=C(NC1CCCCC1)NC1CCCCC1`, the Potency is reported as “inactive”.
With `CCCCC(CC)COP(=O)(OCC(CC)CCCC)OCC(CC)CCCC` (stereo not given) the Potency was “inactive”.
With `CCCC(=O)O` the Potency was “inactive”.
With `CNCCCC12CCC(c3ccccc31)c1ccccc12` the Potency was 21.9 µM (active) and inactive.
For `Nc1ccccc1N`, the Potency was “inactive”.
In the case of `c1ccc(Nc2ccccc2)cc1`, the Potency is reported as “inactive”.
With `C#C[C@]1(O)CC[C@H]2[C@@H]3CCc4cc(OC)ccc4[C@H]3CC[C@@]21C` the Potency was “inactive”.
With `O=C(c1ccccc1)c1ccccc1O` the Potency was “inactive”.
For `OCCO`, the Potency was “inactive”.
In the case of `Cc1cccc(C(=O)O)c1`, the Potency is reported as “inactive”.
With `CCCCOCCOCCOCCO` the Potency was “inactive”.
For `C=C(C)C1CC=C(C)CC1` (stereo not given), the Potency was “inactive”.
In the case of `Nc1ncn([C@@H]2O[C@H](CO)[C@@H](O)[C@H]2O)c(=O)n1`, the Potency is reported as “inactive”.
With `CCCc1c(OCCCCc2nn[nH]n2)ccc(C(C)=O)c1O` the Potency was “inactive”.
For `c1cc(-c2ccncc2)ccn1`, the Potency was “inactive”.
For `CCC(C)CO` (stereo not given), the Potency was “inactive”.
With `CC(=O)c1ccccn1` the Potency was “inactive”.
With `CC(C)=CCCC(C)CCO` (stereo not given) the Potency was “inactive”.
With `CC(C)OC(=O)C(C)(C)Oc1ccc(C(=O)c2ccc(Cl)cc2)cc1` the Potency was “inactive”.
With `CCCCc1oc2ccccc2c1C(=O)c1cc(I)c(OCCN(CC)CC)c(I)c1` the Potency was 12.4 µM (active) and 16.9 µM (active).
With `O=CCc1ccccc1` the Potency was “inactive”.
With `Cc1cc2nc3c(=O)[nH]c(=O)nc-3n(C[C@H](O)[C@H](O)[C@H](O)CO)c2cc1C` the Potency was “inactive”.
In the case of `O=C(O)c1ccccc1Nc1cccc(C(F)(F)F)c1`, the Potency is reported as “inactive”.
In the case of `CN(C)c1nc(N(C)C)nc(N(C)C)n1`, the Potency is reported as “inactive”.
In the case of `O=C(/C=C/c1ccccc1)OCc1ccccc1`, the Potency is reported as “inactive”.
For `c1ccc2c(c1)Oc1ccccc1S2`, the Potency was “inactive”.

Reference: PubChem BioAssay (Tox21)
Potency is read from the fitted curve at half-maximal effect.
